This is an account of results in PubChem BioAssay AID624305 (National Center for Advancing Translational Sciences (NCATS), 2012).

Structures are written as SMILES. Inconclusive results are not listed. A number with no mark means an inactive call. The source made the active and inactive calls. Calls come from the whole dose curve; as a rule, active = well fitted activation curve with a large enough effect; inconclusive = small, poorly fitted or top-dose-only effect; inactive = no such curve, though single readings can be large or run the other way.
Potency is the fitted concentration of half-maximal effect.

The assay can be described thus: qHTS assay for re-activators of p53 using a Luc reporter: Hit Validation. For activation: 0% is about no effect. Note: nearly all actives have a fitted effect of over 75% in size. Particulars: p53-responsive luciferase reporter cells, luminescence, H1299 line expressing heat-sensitive Ala138Val p53; series mostly up to 46.1 µM. Summed up:
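H1299 (p53-null) cells stably carrying p53-A138V and a BP100-luciferase reporter, 1000 cells/well, treated 24 h at 37 deg C. Compounds at several concentrations, 1:5 dilution; nocodazole control; luminescence read after 10 min with detection reagent.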
In general terms: In qHTS, concentration-response curves come from the screen itself.
As for `CCN(CC)c1ccc(NC(=O)CN2CCN(CC(=O)Nc3ccccc3F)CC2)cc1`, the Potency entry was “inactive”. Consider `COc1cc(C(=O)NCC(=O)Nc2c(C)cccc2C)ccc1OCc1ccccc1`, for which the Potency result was “inactive”. For `O=C(O)CCCC(=O)NCCc1ccncc1`, the Potency entry was “inactive”. Take `Cc1cc(/C=N/Nc2ncnc(N)c2[N+](=O)[O-])c(C)n1-c1ccccc1`: the Potency is 92 nM (active).

With `c1ccc(-c2cn3c(n2)-c2ccccc2C3)cc1`, the Potency is 206 nM (active). Take `O=C1CCCC(O)=C1N=Nc1c(Cl)cc(Cl)cc1Cl`: the Potency entry was “inactive”. As for `O=C(NNC(=O)c1cc(-c2ccccc2)nn1-c1ccccc1)c1ccccc1`, the activation is 1.05% [at 9.22 µM]. Regarding `N#CC1(c2ccc(NC(=O)c3ccccc3F)cc2)CCCC1`, the Potency is 1640 nM (active). As to `COc1ccccc1C(=O)CC(=O)c1ccccc1`, the Potency entry was “inactive”. Regarding `O=C(/C=C/c1ccccc1)NC1CCSC1=O` (stereo not drawn), the activation is 23.4% [at 9.22 µM].

`COc1ccc2c(c1)Cc1sc(NC(C)=O)nc1-2`: the Potency is 11600 nM (active).

Consider `CCc1ccc(N=c2c([N+](=O)[O-])nn(-c3ccccc3)n2O)cc1`, for which the Potency is 9200 nM (active).

As to `CCc1nnc(NC(=O)/C=C/c2ccco2)s1`, the Potency was 20600 nM (active). Regarding `c1ccc2nc(-c3ccc(N4CCOCC4)cc3)ccc2c1`, the Potency is 164 nM (active). Still for that read-out and setting: under `COCCSc1ccccc1C(=O)Nc1cc(C)ccn1` stands “inactive”; under `Cc1ccc(S(=O)(=O)c2cn(CC(=O)Nc3ccccc3)c3ccc(F)cc3c2=O)cc1`, “inactive”.

As for `O=C(CC(Nc1ccc(F)cc1)C(=O)OCC(=O)c1cccs1)c1ccccc1` (stereo not drawn), the Potency result was “inactive”. Same read-out and setting: under `O=C(NNC1=C(C(=O)C(F)(F)F)CCC1)c1cccc(O)c1` stands “inactive”. `NC(=NCc1ccccc1)c1cccc([N+](=O)[O-])c1`: the Potency result is “inactive”. As to `Fc1ccccc1/C=C/c1ccc2ccccc2n1`, the Potency was 731 nM (active).

Turning to `CCOC(=O)C1=C(C)Nc2ncnn2C1c1c[nH]c2ccccc12` (stereo not drawn), the Potency result is “inactive”.

For the compound `COc1ccc(C2=NN(C(C#N)c3ccc(OC)cc3)C(c3ccccc3)C2)cc1` (stereo not drawn), the Potency is 14600 nM (active). The same measure, in the same setting: under `O=C(N/N=C/c1cccs1)c1n[nH]c2c1CCC2` stands 517 nM (active); under `CCOC(=O)N1CCN(S(=O)(=O)c2ccc(C(=O)NNc3nc4c(C)cc(C)cc4s3)cc2)CC1`, “inactive”; under `COc1ccc(N2C(=O)CC(Cc3ccc(Br)cc3)C2=O)cc1` (stereo not drawn), “inactive”. Take `CC(C)N1C(=O)CN(C2CCCCCC2)C(=O)C1c1ccccc1F` (stereo not drawn): the Potency result is “inactive”. Same read-out and setting: under `O=C(NOCc1ccccc1)c1ccc(Cl)cc1` stands 1840 nM (active); under `COc1ccc2oc(C(=O)OCC(=O)NCCN3C(=O)CSC3=O)c(C)c2c1`, “inactive”; under `CCOc1ccc2cc(C#N)c(SCC(=O)OC)nc2c1`, 2910 nM (active). Still for that read-out and setting: under `C=CCNc1nc(-c2cc3ccccc3o2)cs1` stands 651 nM (active).

Consider `CCOc1ccc2c(c1)C(C)=CC(C)(C)N2S(=O)(=O)c1ccc(NC(C)=O)cc1`, for which the Potency result is “inactive”. Turning to `O=C(/C=C/c1cnc2ccccc2n1)NC12CC3CC(CC(C3)C1)C2`, the Potency was 9200 nM (active).

As to `CC(/C=N/Nc1nc2ccccc2[nH]1)=C\c1ccccc1`, the Potency is 651 nM (active).

Consider `CCOc1ccc(N/C=C/C(=O)c2ccccc2)c([N+](=O)[O-])c1`, for which the Potency is 461 nM (active).

In the case of `CCOC(=O)C1CCN(S(=O)(=O)Cc2ccccc2)C1=O` (stereo not drawn), the Potency entry was “inactive”. The same measure, in the same setting: to `COc1ccc(C(=O)N=c2nc3ccccn3s2)cc1` belongs 92 nM (active); to `Cc1ccc2nc(-c3ccc(NC(=O)COC(=O)c4ccc(Br)o4)cc3)sc2c1`, 51.7 nM (active). On the same count and under the same terms, under `Brc1c(CSc2nc3ccccc3s2)nc2ncccn12` stands 9200 nM (active).
